Bioassay records from PubChem.
This is one part of a sample in which hits are shown more often than they occur.
14-3-3g Raf = 14-3-3 gamma protein interaction modulation; P61981; FP, 14-3-3gamma / TMR-pS259-Raf peptide binding; inhibition, % at 40 µM; 0.19% of 160,000 active; in the data active = inhibition above about 30%;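 note: 0% = protein plus tracer without compound and 100% = blank with tracer alone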
Target sequence (P61981 whole entry, looked up): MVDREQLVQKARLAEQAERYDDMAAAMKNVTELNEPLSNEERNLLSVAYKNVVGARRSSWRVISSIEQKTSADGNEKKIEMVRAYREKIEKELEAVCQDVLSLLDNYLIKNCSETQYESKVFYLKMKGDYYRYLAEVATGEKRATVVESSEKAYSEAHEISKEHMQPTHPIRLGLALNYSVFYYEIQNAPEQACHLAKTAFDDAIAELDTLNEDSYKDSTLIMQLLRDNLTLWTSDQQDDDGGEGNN
* marks the source's active call; other numbers are inactive results; + = active, no number; ! = not confirmed by another sample.

SMILES	14-3-3g Raf
COc1cc(C(=O)NCCn2c(C)cc3ccccc32)cc(OC)c1OC	6
CCC(C)OC(=O)C1=C(C)NC2=C(C(=O)CC(c3ccc(OC)cc3)C2)C1c1ccc(OC)c(OC)c1 (stereo unspecified)	-11
COc1ccc(Nc2ncnc3sc(C)cc23)c(OC)c1	2
Cc1cccc(Oc2coc3cc(OCc4ccccc4Cl)ccc3c2=O)c1	-3
COc1ccc2cc3cc(C(=O)NC(C)CCc4ccccc4)oc3nc2c1 (stereo unspecified)	145*
O=C(CCNC(=O)c1ccc(Br)o1)NCc1ccccn1	+!
Cc1ccc(C)c(NC(=O)CSc2nnc(C)c3ccccc23)c1	-2
O=C(Cn1cnc2ccccc2c1=O)NCC(=O)Nc1cccc(Cl)c1	-2
CCOC(=O)c1c(C)oc2ccc(NS(=O)(=O)c3ccc(CC)cc3)cc12	-9
CCC1=C(C)C(c2ccccc2)NC(=S)N1 (stereo unspecified)	2
Cc1ccccc1NC(=O)CSc1nc(Nc2ccccc2)nc(N2CCOCC2)n1	-2
CS(=O)(=O)c1ccc2nc(NC(=O)CCCN3C(=O)c4cccc5cccc(c45)C3=O)sc2c1	-30
CC(=O)c1ccc(N2C(=O)NC3(CCCCC3)C2=O)cc1	-3
CC(C)c1ccc(OCC(=O)Nc2ncc(S(=O)(=O)c3ccc([N+](=O)[O-])cc3)s2)cc1	-2
CCCSc1nnc2c(n1)OC(c1cccc(OCC)c1OC)Nc1ccccc1-2 (stereo unspecified)	-72
CNc1ccc2nc3ccccc3[n+](CCO)c2c1	67*
CN(C(=O)c1ccc2c(c1)C(=O)c1ccccc1-2)c1ccc([N+](=O)[O-])cc1	-3
CCSc1nnc2c(n1)OC(c1ccccc1Cl)Nc1ccccc1-2 (stereo unspecified)	98*
Nc1ccc2c(c1Cl)C(=O)c1ccccc1C2=O	-31
CN1C(=O)C(O)(C2COC(C)(C)CC2=O)c2ccccc21 (stereo unspecified)	5
CSCCC(C(=O)Nc1cccc(C)c1)N1C(=O)c2ccccc2C1=O (stereo unspecified)	-10
CCOC(=O)C(=O)C(C#N)c1ccccc1 (stereo unspecified)	-7
COc1cc(C)c(C)cc1S(=O)(=O)N1CCCCC1c1cccnc1 (stereo unspecified)	31*
Nc1nc2n(n1)C1(CCCCC1)C1=C(CCCC1)N2	0
Cn1c(=O)c(Nc2ccc(Br)cc2)c2c3c(cccc31)C(=O)c1ccccc1-2	151*
SMILES	14-3-3g Raf
Cc1ccc(OCC(=O)N2CCN(C(=O)c3ccccc3F)CC2)cc1	4
O=C(O)CN=C(NS(=O)(=O)c1ccccc1)c1ccccc1	2
CCCn1c(=O)c(C(=O)Nc2ccccc2C(=O)OC)c(O)c2ccccc21	6
CC(C)(C)NC(=O)CSc1nsc(SCC(=O)NC(C)(C)C)c1C#N	-1
CCOc1ccc(-c2n[nH]c3c2C(c2ccccc2)N(c2ccc(Br)cc2)C3=O)cc1 (stereo unspecified)	134*
Cc1cc2c(N)cccc2nn1	44*
c1ccc(COCCOCCN2CCOCCOCCOCCOCCOCC2)cc1	119*
Cn1c(CNc2ccc(Cl)cc2)nc2ccccc21	-9
CC(=O)N1c2ccc(S(=O)(=O)CCC(=O)Nc3ccc(C)c(C)c3)cc2CC1C (stereo unspecified)	3
COc1cc(CN2CCN(Cc3ccc(Br)cc3)CC2)cc2c1OCO2	-7
COc1ccccc1C1Nc2ccc(C(=O)O)cc2C2C=CCC21 (stereo unspecified)	-75
O=[N+]([O-])c1ccc(N2CCN(Cc3nc(-c4ccccc4)no3)CC2)cc1	-11
CCCc1ccc(O)c(N=Cc2cc(Br)cc(OC)c2O)c1	85*
Cc1cc(C)c(O)c(-c2cc(C(=O)Nc3ccc(S(=O)(=O)N4CCOCC4)cc3)[nH]n2)c1	-11
CC1(C)CC(=O)C2=C(C1)Nc1nc(SCc3ccccc3F)[nH]c(=O)c1C2c1cccs1 (stereo unspecified)	-3
CCOC(=O)CCCSc1nc2sc3c(c2c(=O)n1-c1ccccc1)CCCC3	10
CN1CCN(C(=O)c2ccc3c(c2)NC(=O)C(N2CCOCC2)S3)CC1 (stereo unspecified)	4
COc1ccc(Nc2cc(C)nc3ccccc23)cc1	38*
CC(=O)c1c(C)[nH]c(C(=O)Nc2cc(C)ccc2C)c1C	-8
CCOc1ccc2[nH]c(=O)c(CN(Cc3ccccc3)C(=O)N3CCCC3)cc2c1	-8
CCC(=O)N1CCc2cc(S(=O)(=O)NCCN3CCCCC3C)ccc21 (stereo unspecified)	0
Cc1cc(N)c2ccccc2n1	-2
COCCCN1C(=O)C(=O)/C(=C(/O)c2ccccc2)C1c1ccc(Cl)cc1 (stereo unspecified)	-1
O=C(C1CCC1)N1CCc2cc(S(=O)(=O)NCCN3CCCC3)ccc21	-1
CCOc1ccc(C(=O)Nc2c3c(nn2-c2ccccc2C)CSC3)cc1	-6
SMILES	14-3-3g Raf
O=C(NCc1cccnc1)c1cc2nc(-c3ccco3)cc(C(F)(F)Cl)n2n1	2
CCc1ccc(C2Nc3ccccc3-c3nnc(SC)nc3O2)cc1 (stereo unspecified)	149*
CCOC(=O)c1ccc(NC(=O)CN2CCN(c3ccccc3)CC2)cc1	-5
C=CCSc1nnc2c(n1)OC(c1cccc(C)n1)Nc1ccccc1-2 (stereo unspecified)	-8
CCSc1nnc2c(n1)OC(c1cc3c(cc1Cl)OCO3)Nc1ccccc1-2 (stereo unspecified)	21
N#CC1=C(SCc2ccccc2)NC(=O)CC1c1cccc(O)c1 (stereo unspecified)	-5
CCN(Cc1ccccc1)c1ncnc2sc(C)cc12	1
COc1ccc(-c2cc(C(F)(F)F)n3ncc(C(=O)NCc4ccc5c(c4)OCO5)c3n2)cc1OC	-20
C=CCN=c1cc(-c2ccccc2)oc2ccc(C)cc12	-12
CC(=O)c1c2c3c(cccc3n(C)c1=O)C(=O)c1ccccc1-2	32*
COc1ccc2oc(=O)c(C(=O)NCc3ccccc3)cc2c1	-4
CCOCCOC(=O)C1=C(C)NC2=C(C(=O)CC(c3ccc(OC)cc3)C2)C1c1ccc(Br)cc1 (stereo unspecified)	-6
COc1ccc(/C(O)=C2\C(=O)C(=O)N(CCCn3ccnc3)C2c2ccccc2F)cc1 (stereo unspecified)	37*
O=C(C1CCC1)N1CCc2cc(S(=O)(=O)NCCN3CCN(c4ccccc4)CC3)ccc21	-8
CCN(C(=O)CN1C(=S)NC(C)(C)CC1C)c1ccc(C)c(C)c1 (stereo unspecified)	-5
COc1ccc(S(=O)(=O)CCc2nnc(NC(=O)c3cccs3)s2)cc1	-5
COC(=O)c1ccc2c(c1)SC1=C(CCCC1=O)N2	33*
CCc1ccc(OCC2c3cc(OC)c(OC)cc3CCN2C(=O)c2ccccc2F)cc1 (stereo unspecified)	-1
